Assay results reported in the supplement of paper PMC12636033.
± gives the standard deviation of the averaged measurements. In all, about 33,000 sequences were measured (“E-score (rank enrichment, -0.5 to 0.5)”: median about -0.0068, highest 2% from about 0.24 on). What follows is part of a selection rich in the highest values, with near analogues and random picks from the rest.

test system: muMax20 (Max(13-93) K31hArg/K57hArg, M65Nle); assay: PBM 8-mer E-score (E-score (rank enrichment, -0.5 to 0.5)); higher = stronger preferential binding
Method: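 Protein binding microarray (universal PBM chip covering all 10-mers in fixed probe flanks) with chemically synthesized human Max(13-93) bHLH-LZ analogs (not full-length Max) bearing noncanonical residues (hArg, Tha, Aib, Nle at 65) and aromatic Cys staples. Read-out per 8-mer (and its reverse complement): E-score (rank-based enrichment, -0.5 to 0.5) and Z-score of median probe intensity.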

Sequence | PBM 8-mer E-score
CATAATTA | 0.237 ± 0.031
ATATCGCG | 0.0599 ± 0.043
CGTATACA | 0.216 ± 0.049
GGAGCTAA | -0.194 ± 0.096
CATTAATA | 0.188 ± 0.011
AACGCGGC | -0.118 ± 0.16
AAGTATAT | 0.183 ± 0.0083
GACACATA | 0.139 ± 0.071
ATGTTACC | 0.106 ± 0.016
ACCTATCA | 0.0576 ± 0.061
TCCCCTCA | 0.14 ± 0.1
CCCAAGTC | -0.185 ± 0.0086
GATGCACA | -0.00748 ± 0.045
CACAATAA | 0.151 ± 0.0047
AGTTTATA | 0.266 ± 0.0043
AAACTCCA | -0.0494 ± 0.085
GCCCATTA | -0.0555 ± 0.034
CGCAACAC | 0.0683 ± 0.035
CTTTCAAC | 0.0143 ± 0.071
GACAAATA | 0.0845 ± 0.063
CACACATA | 0.12 ± 0.12
AACAATTA | 0.259 ± 0.0043
CTTATAAA | 0.191 ± 0.0045
ATATGTGA | 0.32 ± 0.08
AAATCGCG | -0.0409 ± 0.032

Sequence | PBM 8-mer E-score
ACGGTGAT | 0.0166 ± 0.12
GTTTAATA | 0.218 ± 0.022
TTATTAAA | 0.142 ± 0.044
CATGTGAC | 0.314 ± 0.075
CTGTGAGC | -0.113 ± 0.058
CCTTTCCA | 0.0937 ± 0.037
GCTTGCAC | -0.252 ± 0.0059
CCCGCAGC | -0.278 ± 0.086
AATAACAT | 0.256 ± 0.028
CCCAATTC | 0.249 ± 0.0091
GATAATCA | 0.311 ± 0.07
GACGGCCA | -0.0819 ± 0.046
ACGTGAAA | 0.249 ± 0.083
AACACGTA | 0.218 ± 0.0095
CATAATGA | 0.0649 ± 0.033
TAGGCCCA | -0.123 ± 0.016
CCCGGCTC | -0.299 ± 0.021
ACATACGA | 0.239 ± 0.035
AACATAAC | 0.18 ± 0.13
ACATCGTA | 0.101 ± 0.015
GGGGGACC | -0.296 ± 0.013
GAAAGGCC | -0.109 ± 0.036
ACTGGATC | -0.0849 ± 0.029
GGGTAATA | 0.117 ± 0.078
CTATATGC | 0.238 ± 0.043

Sequence | PBM 8-mer E-score
ACCTGGCG | -0.256 ± 0.014
CACGATAA | 0.17 ± 0.024
GAAGCACC | -0.0676 ± 0.049
CGACCTGC | -0.105 ± 0.063
GAGGACCC | -0.228 ± 0.037
ACACGCGC | 0.0651 ± 0.19
ACATCACT | 0.245 ± 0.095
CACGTGGG | 0.447 ± 0.062
TATATAGA | 0.0968 ± 0.19
ACAATCAA | 0.0227 ± 0.021
AGTTGCAG | 0.0866 ± 0.039
AAAACCTT | 0.103 ± 0.011
CATGATTC | 0.0292 ± 0.013
ACGTGAAC | 0.0624 ± 0.078
ATGGCATG | 0.0857 ± 0.18
CATGATTA | 0.281 ± 0.049
TCGATGAA | -0.0576 ± 0.025
GCGCCTCA | -0.0397 ± 0.1
CATGTCTC | 0.256 ± 0.015
ACATCCGC | -0.188 ± 0.099
CCTTCGCG | -0.228 ± 0.019
CGCGAACC | -0.2495 ± 0.00081
AGATTCGG | -0.118 ± 0.032
CGAATTAA | 0.106 ± 0.11
ACCAATTC | -0.0667 ± 0.11

Sequence | PBM 8-mer E-score
ACGTTTGA | 0.254 ± 0.015
ACACATGA | 0.148 ± 0.068
CAAAAATA | 0.176 ± 0.0026
GGATAGCC | -0.138 ± 0.11
GAAAAGGC | 0.3 ± 0.074
ATACTACA | 0.222 ± 0.078
TATACACA | 0.234 ± 0.038
ACGAGTGA | -0.0322 ± 0.14
ACATACAT | 0.243 ± 0.029
ATATAACG | 0.269 ± 0.044
ACCGACCA | 0.0471 ± 0.002
ACACGTAC | 0.137 ± 0.036
CTATTACC | 0.0779 ± 0.076
AATACGAA | 0.136 ± 0.041
ACTATGGC | -0.0571 ± 0.07
TTACATAA | 0.24 ± 0.0072
AGCATGCA | 0.284 ± 0.11
AGCCTATA | 0.25 ± 0.083
ATGTAATG | 0.2252 ± 0.0016
ATTATTAA | 0.212 ± 0.035
ATGGACTA | 0.128 ± 0.015
AATAAAAC | 0.271 ± 0.01
ACGTGTAG | 0.19 ± 0.087
TTAACTAA | 0.184 ± 0.11
GGAATATA | 0.0712 ± 0.077

Sequence | PBM 8-mer E-score
ATCCCTGG | -0.185 ± 0.058
GGCAGAAA | 0.135 ± 0.072
TTAAATAA | 0.18 ± 0.063
CCCCCTCG | -0.0378 ± 0.01
ACACAGGA | 0.0105 ± 0.0057
AGCACATA | 0.0478 ± 0.12
ATTTCATC | 0.17 ± 0.077
CGTGAAAA | 0.213 ± 0.11
GCACATAA | 0.151 ± 0.038
AAGTAGAT | 0.0944 ± 0.081
AAAAAGAC | 0.0949 ± 0.026
ATATAAAC | 0.324 ± 0.045
AAAACGGC | 0.3 ± 0.099
ATATCATG | 0.175 ± 0.056
TACACATA | 0.245 ± 0.037
TCAAGGGA | -0.065 ± 0.048
ACCGCCCC | 0.0617 ± 0.15
GTATATTA | 0.28 ± 0.025
AAAGTATA | 0.315 ± 0.012
CTATAAAC | 0.144 ± 0.0027
ATACAACG | 0.203 ± 0.026
ACGTGTTA | 0.321 ± 0.015
CATTAGAA | 0.0939 ± 0.015
CACACGTG | 0.426 ± 0.074
AATTATTG | 0.191 ± 0.012

Sequence | PBM 8-mer E-score
ATTAAAAG | 0.119 ± 0.073
ATGCATCG | 0.0165 ± 0.083
ATCATGTC | 0.225 ± 0.024
CTGTTACA | 0.0334 ± 0.0084
CCTGTATA | 0.116 ± 0.042
AACATGAA | 0.0865 ± 0.011
AGGGAACC | -0.237 ± 0.012
CTGTTATA | 0.179 ± 0.097
AAAACAAG | 0.111 ± 0.034
ATTTGTAC | 0.176 ± 0.038
TCGTGGCA | 0.164 ± 0.017
ACTCCATG | -0.0772 ± 0.0052
AGTTGAAG | 0.0533 ± 0.067
GGGCTAAC | -0.0713 ± 0.048
ATCAATTG | 0.262 ± 0.073
GGGAGGGA | 0.0486 ± 0.024
CGGCGGGA | -0.2043 ± 0.0015
CCAAAACC | 0.122 ± 0.057
AGGTGGTG | 0.0398 ± 0.076
AAGAGCAC | 0.00129 ± 0.0028
ATTAGTTA | 0.173 ± 0.015
CGCGTTAG | -0.0996 ± 0.017
ATGTGTAC | 0.113 ± 0.057
ACACATTC | -0.0504 ± 0.14
CGTGCACA | 0.098 ± 0.028

Sequence | PBM 8-mer E-score
CCGTGGAC | -0.13 ± 0.12
CATGGTAG | 0.0279 ± 0.022
CACCATTA | 0.0322 ± 0.16
ATTCACAG | -0.0684 ± 0.13
AGTAACAA | 0.117 ± 0.048
TTACTAAA | 0.123 ± 0.07
CATAAATA | 0.318 ± 0.035
ATGGGCGC | -0.129 ± 0.1
CAACAATA | 0.324 ± 0.022
AACTGGCG | -0.0858 ± 0.061
CGATATAC | 0.0102 ± 0.0034
CATATGAA | 0.0777 ± 0.049
CCACAGGG | -0.0979 ± 0.07
ACGTGGAG | 0.245 ± 0.14
TTATAAAA | 0.235 ± 0.043
CCCGCCCC | 0.273 ± 0.057
CACACGTA | 0.125 ± 0.018
GTACAAGA | 0.119 ± 0.012
ACTGCCAG | -0.0897 ± 0.06
GATAATCC | -0.0364 ± 0.011
ATCTTGAG | 0.251 ± 0.011
AATTAAGA | 0.253 ± 0.013
CTATTTAA | 0.0343 ± 0.057
CAGACAGA | -0.0661 ± 0.06
ACGTATCT | 0.0322 ± 0.12
